Values joined by “and” are separate entries in the source; they are usually repeats but may differ in a detail not shown here. Equal entries are not always repeated. Results filed as inconclusive are left out. Entries that show only a call come without a potency. Active and inactive are the calls of the source. Calls come from the whole dose curve; as a rule, active = well fitted cell-killing curve with a large enough effect; inconclusive = small, poorly fitted or top-dose-only effect; inactive = flat fitted curve, though single readings scatter.
Test: qHTS of pediatric cancer cell lines to identify multiple opportunities for drug repurposing: Primary screen for control Hh wild type fibroblast cells (AID 1347106); note: nearly all actives have a fitted effect of over 55% in size
Details: Hh wild-type fibroblast viability, CellTiter-Glo luminescence, 48 h; series mostly up to 46 µM
How it was run: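 Viability after 48 h compound treatment at 37C, 500-1,000 cells/well, read as ATP luminescence with CellTiter-Glo. Primary screens used 11-point (MIPE, 0.78 nM-46 µM) or 8-point (NPC, 0.59 nM-46 µM) final concentrations; follow-up screens used 11-point dilutions.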
Potency is the fitted concentration of half-maximal effect.

Structure (SMILES)	Potency
COc1ccc(-c2ccc3cc(C(=O)O)ccc3c2)cc1C12CC3CC(CC(C3)C1)C2	inactive
OC(Cn1cncn1)(Cn1cncn1)c1ccc(F)cc1F	inactive
CC(C)NCC(O)c1ccc(NS(C)(=O)=O)cc1 (configuration not stated)	inactive
CCN1CCCC1CNC(=O)c1cc(S(N)(=O)=O)ccc1OC (configuration not stated)	inactive
CCn1cc(C(=O)O)c(=O)c2cc(F)c(N3CCNCC3)nc21	inactive
COC(=O)Nc1nc2ccc(Sc3ccccc3)cc2[nH]1	inactive
CO[C@@H]1[C@@H](OC(N)=O)[C@@H](O)[C@H](Oc2ccc3c(O)c(NC(=O)c4ccc(O)c(CC=C(C)C)c4)c(=O)oc3c2C)OC1(C)C	inactive
COc1cc2c(Nc3ccc(Br)cc3F)ncnc2cc1OCC1CCN(C)CC1	inactive
CCCCOc1ccc(CC(=O)NO)cc1	inactive
COc1cc(NS(=O)(=O)c2ccc(N)cc2)nc(OC)n1	inactive
CC(C)(C)C(=O)OCOP(=O)(COCCn1cnc2c(N)ncnc21)OCOC(=O)C(C)(C)C	inactive
O=S(=O)(O)CCS	inactive
COc1cccc(N(C)C(=S)Oc2ccc3c(c2)CCCC3)n1	inactive
CC(C)(C#N)c1cc(Cn2cncn2)cc(C(C)(C)C#N)c1	inactive
N[C@@H](C(=O)N[C@@H]1C(=O)N2C(C(=O)O)=C(Cl)CS[C@H]12)c1ccccc1	inactive
CN(C)CCc1c[nH]c2ccc(C[C@H]3COC(=O)N3)cc12	inactive
CCN(CC)CCn1c(=O)c(Cc2ccc(OC)cc2)nc2ccccc21	inactive
COc1cc([C@@H]2c3cc4c(cc3[C@H](O)[C@H]3COC(=O)[C@H]23)OCO4)cc(OC)c1OC	inactive
CCOC(=O)c1ccc(C#Cc2ccc3c(c2)C(C)(C)CCS3)nc1	inactive

Structure (SMILES)	Potency
Nc1nc(F)nc2c1ncn2[C@@H]1O[C@H](CO)[C@@H](O)[C@@H]1O	inactive
Nc1nc(N)nc(-c2cc(Cl)ccc2Cl)n1	inactive
NC(=O)c1cccnc1	inactive
COC(=O)Nc1nc2ccc(S(=O)c3ccccc3)cc2[nH]1 (configuration not stated)	inactive
CC(C)OC(=O)C(C(=O)OC(C)C)=C1SC=CS1	inactive
CCOC(=O)[C@H](CCc1ccccc1)N[C@H]1CS[C@H](c2cccs2)CN(CC(=O)O)C1=O	inactive
CC(C)C[C@H](NC(=O)[C@H](CCc1ccccc1)NC(=O)CN1CCOCC1)C(=O)N[C@@H](Cc1ccccc1)C(=O)N[C@@H](CC(C)C)C(=O)[C@@]1(C)CO1	335 nM (active) and 264 nM (active)
COc1nc(N)nc2c1ncn2[C@@H]1O[C@H](CO)[C@@H](O)[C@@H]1O	inactive
COCCCOc1cc(C[C@@H](C[C@H](N)[C@@H](O)C[C@H](C(=O)NCC(C)(C)C(N)=O)C(C)C)C(C)C)ccc1OC	inactive
CC(C(=O)O)c1ccc2c(c1)CC(=O)c1ccccc1S2 (configuration not stated)	inactive
C[C@@H]1C[C@H]2[C@@H]3CCC4=CC(=O)C=C[C@]4(C)[C@@]3(Cl)[C@@H](O)C[C@]2(C)[C@@]1(OC(=O)c1ccco1)C(=O)CCl	inactive
O=C(O)c1cc(=O)[nH]c(=O)[nH]1	inactive
CCOCC(O)COc1ccc(NC(=O)CC[S+](C)C)cc1 (configuration not stated)	inactive
O=NN(CCCl)C(=O)NC1CCCCC1	inactive
Nc1[nH]c(=O)ncc1F	inactive
COc1ccc(C(=O)CC(=O)c2ccc(C(C)(C)C)cc2)cc1	inactive
Cc1cccc(N(C)C(=S)Oc2ccc3ccccc3c2)c1	inactive
CC(C)C1CCC(C(=O)N[C@H](Cc2ccccc2)C(=O)O)CC1 (some centres not stated)	inactive

— PubChem BioAssay (NCATS)
